Records with an inconclusive call do not appear. Active and inactive are the calls of the source. The call rests on the fitted dose curve; in most records, active means well fitted inhibition curve with a large enough effect; inconclusive means small, poorly fitted or top-dose-only effect; inactive means no such curve, though single readings can be large or run the other way.

Sequence of Single-stranded DNA cytosine deaminase (Homo sapiens) (Q9GZX7 whole entry, looked up): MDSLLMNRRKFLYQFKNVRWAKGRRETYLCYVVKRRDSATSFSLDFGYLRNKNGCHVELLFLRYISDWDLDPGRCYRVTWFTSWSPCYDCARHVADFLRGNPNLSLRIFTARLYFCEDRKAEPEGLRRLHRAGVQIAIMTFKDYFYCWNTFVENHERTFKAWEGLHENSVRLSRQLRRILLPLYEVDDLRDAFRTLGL

One experiment has as its target Single-stranded DNA cytosine deaminase (Homo sapiens) (UniProt Q9GZX7). The experiment in a line: Validation qHTS assay for inhibitors of Activation Induced Cytidine Deaminase (AID): AID signal (AID 1347429). As to conditions: Recombinant AID, FRET ssDNA deamination with UDG, fluorescence; series mostly up to 115 µM. The procedure, abridged: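 AID and UDG were combined and compounds added at final up to 114 uM, then DJC20/DJC23 FRET substrate was added for 4 hr at room temperature. NaOH was then added for 30 min before fluorescence was read at 540/590 nm.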
`CN1C2CCC1CC(OC(=O)c1cc(Cl)cc(Cl)c1)C2` (stereo not drawn): the outcome was inactive.

`CCCCc1ccc(C(=O)O)nc1`: the outcome was inactive.

Regarding `NC1CC1c1ccccc1` (stereo not drawn), the result was inactive.

Turning to `O=C(O)CC[N+](=O)[O-]`, the result was inactive.

`CCCN1CCC[C@H](c2cccc(O)c2)C1`: the outcome was inactive.

Take `O=C(N[C@H]1CN2CCC1CC2)c1ccc(Cl)cc1`: the outcome was inactive.

In the case of `CNCCc1c[nH]c2ccc(O)cc12`, the result was inactive.

Take `CC(C)Oc1cccnc1N(C)C1CCN(Cc2ccccc2)CC1`: the result was inactive.

Take `CC(=O)NCCc1c[nH]c2ccccc12`: the outcome was inactive.

Turning to `COc1cc(C(O)CN)ccc1O` (stereo not drawn), the result was inactive.

On to `O=C(O)[C@@H]1CCN1`, for which the outcome was inactive.

As for `CCCN1CCO[C@@H]2c3cc(O)ccc3OC[C@H]21`, the outcome was inactive.

For the compound `NCCc1c[nH]c2ccc(O)cc12`, the result was inactive.

As to `O=C1CCCN1CC#CCN1CCCC1`, the outcome was inactive.

As to `NC1CCc2cc(O)c(O)cc2C1` (stereo not drawn), the result was inactive.

For `O=C(O)Cc1cnc[nH]1`, the outcome was inactive.

In the case of `S=C(NC1CCCCC1)N1CCC(c2cnc[nH]2)CC1`, the outcome was inactive.

As to `NCCc1c[nH]c2ccccc12`, the result was inactive.

Regarding `NC(CCP(=O)(O)O)C(=O)O` (stereo not drawn), the outcome was inactive.

`C[C@]12CCC3C(CC[C@H]4C[C@H](O)CC[C@]34C)C1CC[C@@H]2C(=O)CO` (stereo partly drawn): the outcome was inactive.

In the case of `CC[C@@H](C(N)=O)N1CCCC1=O`, the outcome was inactive.

As for `C=CCN1CC[C@]23CCCCC2[C@H]1Cc1ccc(O)cc13` (stereo partly drawn), the outcome was inactive.

Consider `c1ccc2sc(C3(N4CCCCC4)CCCCC3)cc2c1`, for which the outcome was inactive.

`C[C@@H](N)Cc1cnc[nH]1`: the outcome was inactive.

Regarding `NC(=O)CN1CC(O)CC1=O` (stereo not drawn), the outcome was inactive.

Take `Oc1ccc2c3c1O[C@H]1c4[nH]c5c(c4C[C@@]4(O)[C@@H](C2)N(CC2CC2)CC[C@]314)C[C@@]1(O)[C@H]2Cc3ccc(O)c4c3[C@@]1(CCN2CC1CC1)[C@H]5O4`: the outcome was inactive.

Take `CCCN(CCC)C1CCc2ccc(O)cc2C1` (stereo not drawn): the result was inactive.

Turning to `NC(CP(=O)(O)O)C(=O)O` (stereo not drawn), the outcome was inactive.

As for `COC(=O)[C@@H](N)CCCN=C(N)N[N+](=O)[O-]`, the outcome was inactive.

On to `C#CCOC(=O)C1=CCCN(C)C1`, for which the result was inactive.

As for `CNCCc1ccc(O)c(O)c1`, the outcome was inactive.

With `NC(N)=NOCCC(N)C(=O)O` (stereo not drawn), the outcome was inactive.

As for `CC[C@@]1(O)C(=O)OCc2c1cc1n(c2=O)Cc2cc3ccccc3nc2-1`, the result was inactive.

System in the next experiment: not listed separately
The experiment in a line: Primary qHTS for inhibitors of La Crosse Virus (LACV) - induced cell death in SH-SY5Y cells (AID 1508616).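 Further: top concentration of the series differs between compounds; higher means more rescue of cells from virus-induced death.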 As to conditions: SH-SY5Y LACV cytopathicity rescue, ATP luminescence, 6 d; series mostly up to 9.63 µM. Summed up:
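Luminescent ATP readout (ATPLite 1step, 5 min room temperature) measured rescue from LACV-induced death after 6 days of infection at 0.01 MOI; normalized to infected DMSO wells and uninfected DMSO wells.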
Regarding `CN1C2CCC1CC(OC(=O)c1cc(Cl)cc(Cl)c1)C2` (stereo not drawn), the compound was called inactive.

Regarding `O=C(N[C@H]1CN2CCC1CC2)c1ccc(Cl)cc1`, the outcome was inactive.

In the case of `COc1cc(C(O)CN)ccc1O` (stereo not drawn), the compound was called inactive.

Take `CCCN1CCO[C@@H]2c3cc(O)ccc3OC[C@H]21`: the call was inactive.

`S=C(NC1CCCCC1)N1CCC(c2cnc[nH]2)CC1`: the call was inactive.

For `NC(CCP(=O)(O)O)C(=O)O` (stereo not drawn), the result was inactive.

Turning to `CC[C@@H](C(N)=O)N1CCCC1=O`, the compound was classed as inactive.

Consider `NC(=O)CN1CC(O)CC1=O` (stereo not drawn), for which the call was inactive.

Take `CCCN(CCC)C1CCc2ccc(O)cc2C1` (stereo not drawn): the outcome was inactive.

Consider `COC(=O)[C@@H](N)CCCN=C(N)N[N+](=O)[O-]`, for which the call was inactive.

For the origin of these results see PubChem BioAssay (NCATS).
